Assay results as given in PubChem BioAssay AID760 (NMMLSC, 2007).
In all, about 190,000 compounds went through this assay and about 360 (0.19%) were called active. Roughly 2% stayed inconclusive and do not appear here.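 Rule for the calls: active = GTP binding activity at least 20 points away from 100%, either lowered or raised; inconclusive = signal likely due to the compound's own green fluorescence; inactive = the rest.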 Shown is part of a subset that was picked to be rich in actives.

molecular target: Ras-related protein Rab-2A (Canis lupus familiaris) (UniProt P61105); test: modulators of GTP binding to Rab2A wildtype, primary screen, biochemical, dog, bead-based flow cytometry, multiplex (AID 760); details: GST-Rab2 wt beads, Bodipy-GTP binding, at 10 µM;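 note: 0% = beads with excess unlabeled GTP and 100% = no-compound control corrected for plate trend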

GTP binding activity, inactive:
S=c1[nH]nc(Nc2ccccc2)s1 92%
CC(C)NC(=O)NC(=O)CSc1nnc(-c2ccccc2F)n1N 97%
S=C(Nc1ccc(Br)cc1Cl)NC1CCN(Cc2ccccc2)CC1 100%
Cc1ccccc1NCC(=O)N/N=C\c1ccc([N+](=O)[O-])s1 98%
CC1CC(C)CN(C(=O)CSc2ccsc2[N+](=O)[O-])C1 (stereo unspecified) 102%
Clc1ccc(CN2CCN(/N=C/c3cccnc3)CC2)cc1 101%
Cc1ccccc1CC1(CO)CCCN(Cc2ccc3c(c2)OCCO3)C1 (stereo unspecified) 99%
O=C1CCC(=O)N1c1ccc(NCCc2ccccc2F)c([N+](=O)[O-])c1 101%
N#C/C(=C\c1ccc(-c2cccc([N+](=O)[O-])c2)o1)C(=O)NCCN1CCOCC1 92%
COc1ccc(N2CCN(C(=O)CNS(=O)(=O)c3ccc(C)c(C)c3)CC2)cc1 96%
Cn1cc(-c2ccccc2)cc(C#N)c1=O 98%
CC(=O)NC1C(OCc2ccccc2)OC(COC(C)=O)C(OC(C)=O)C1OC(C)=O (stereo unspecified) 100%
COc1ccc(NC(=O)c2cc3nc(-c4ccccc4)cc(C)n3n2)cc1OC 84%
Cc1ccc(NC(=S)N(Cc2ccco2)C(C)c2cccs2)cc1 (stereo unspecified) 101%
Cc1c(Br)ccc(NC(=O)COc2ccccc2C(N)=O)c1C 102%
COc1cc(CN(C)Cc2nc3cc(C(F)(F)F)ccc3c(=O)[nH]2)ccc1OC(F)F 94%
Cc1ccc(N(C(=O)c2ccc(S(=O)(=O)N(C)C)cc2)C2C=CS(=O)(=O)C2)cc1 (stereo unspecified) 99%
CCN(CC(=O)NCc1cccs1)S(=O)(=O)c1ccc(NC(C)=O)cc1 96%
C/C(=N\NC(=O)OC(C)(C)C)c1ccc[nH]1 98%
Cc1ccc(-c2nn(-c3cccc(F)c3)cc2CNCCc2ccncc2)o1 101%
CCOC(=O)c1sc(NC(=O)c2cc(S(=O)(=O)N3CCOCC3)ccc2C)nc1C 98%
CCOc1ccccc1Nc1ccc(C(=O)O)cc1[N+](=O)[O-] 99%
CC1CCCCC1NC(=O)CO/N=C/c1ccc(OC(F)F)cc1 (stereo unspecified) 97%
N=C1C(c2nc3ccccc3[nH]2)=C(O)CN1NC(=O)c1c[nH]c2ccccc12 96%
C/C=C/C=C/C(=O)OCC(=O)Nc1ccc(Cl)cc1 93%

GTP binding activity, active:
O=C(Cc1csc(Nc2nc(=S)[nH]c3ccccc23)n1)NCCCN1CCN(c2cccc(Cl)c2)CC1 78%
